This is a sample that favours compounds with a hit; in the whole collection about 21% have one here.
DT40 TDP1 no CPT = qHTS for Inhibitors of human tyrosyl-DNA phosphodiesterase 1 (TDP1): qHTS in cells in absence of CPT. DT40 Tdp1-/- hTDP1 cells, no CPT, ATP luminescence, 48 h. Potency, µM (highest dose often 46.2 µM), for the others: at the top dose activity change, negative = growth inhibition, hits mostly inhibitors. 420,000 tested, 15% active. AID 686978, 2013; also: potency is read from the fitted curve at half-maximal effect; nearly all actives have a fitted effect of over 55% in size
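DT40 Tdp1-/-;hTDP1 cells, no CPT (DMSO vehicle only), 400 cells/well; compounds pin-transferred; ≥48 hr, 37 °C; CellTiter-Glo 30 min RT dark, luminescence read.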
TDP1 cell CPT = growth inhibition of DT40 Tdp1-/-;hTDP1 cells with camptothecin (screen for TDP1 inhibitors); chicken DT40 Tdp1-/-;hTDP1 cells + 20 nM CPT, ATP luminescence, 48 h; 420,000 tested, 12% active; Potency, µM (top dose mostly 46.2 µM), without a hit: at the top dose activity change, negative = growth inhibition, most hits filed as inhibitors; also: potency is read from the fitted curve at half-maximal effect; nearly all actives have a fitted effect of over 55% in size
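Cell growth measured by CellTiter-Glo luminescence after a minimum 48 h, 37 C compound exposure with 20 nM CPT in Tdp1-knockout DT40 cells stably expressing hTDP1, seeded 400/well; qHTS titration format.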
ELG1 DNA repair = blocks ELG1-dependent DNA repair in HEK293T cells; HEK293T ELG1-luciferase reporter, luminescence, 16 h; DNA damage induced by 5-fluorouridine; Potency, µM (doses to about 46.1 µM), without a hit: at the highest dose activity change, negative = inhibition, actives largely listed as inhibitors; 330,000 tested, 2.3% active; also: potency is read from the fitted curve at half-maximal effect; nearly all actives have a fitted effect of over 55% in size
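Quantitative HTS, concentration-response format. 2,000 cells/well co-treated with 5-fluorouridine and compound, 16 hr in 5% CO2 at 37 °C; ONE-Glo luminescence read after 30 min.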
RORgamma inh = inhibitors of mouse ROR gamma transcriptional activity. AID 2551. Potency, µM (series often up to 53.6 µM), for inactives: at the top dose activity change, negative = inhibition, usual class: inhibitors. 310,000 tested, 5.4% active. Drosophila S2 Gal4-RORgamma UAS-luciferase reporter, 20 h; also: potency is read from the fitted curve at half-maximal effect; nearly all actives have a fitted effect of over 60% in size
Target sequence (P51450 whole entry, looked up, the tested form may be a part): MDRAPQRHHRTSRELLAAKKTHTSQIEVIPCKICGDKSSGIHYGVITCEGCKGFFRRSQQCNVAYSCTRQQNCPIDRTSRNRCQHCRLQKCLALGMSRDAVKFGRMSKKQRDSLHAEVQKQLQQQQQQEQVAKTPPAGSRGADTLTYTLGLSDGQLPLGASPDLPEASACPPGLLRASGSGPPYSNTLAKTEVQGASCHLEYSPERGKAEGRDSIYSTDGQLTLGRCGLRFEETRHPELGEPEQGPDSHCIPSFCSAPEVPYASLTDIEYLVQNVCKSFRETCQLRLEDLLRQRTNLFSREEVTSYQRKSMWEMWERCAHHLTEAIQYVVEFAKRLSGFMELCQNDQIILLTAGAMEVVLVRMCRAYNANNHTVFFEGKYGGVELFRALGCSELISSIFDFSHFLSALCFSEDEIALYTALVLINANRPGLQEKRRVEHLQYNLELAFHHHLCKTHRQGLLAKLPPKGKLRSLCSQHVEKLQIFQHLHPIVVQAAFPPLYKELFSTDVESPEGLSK
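Luciferase reporter read in Schneider cells carrying Gal4-RORγ (mouse) and UAS-Photinus luciferase; cells given compound 1 h before 700 uM copper sulfate induction, then incubated 20 h at ambient temperature.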
IL-1B inflam inh = blocks inflammasome-driven IL-1 beta release. THP-1 LPS/ATP IL-1B secretion, AlphaLISA, 16 h; hits give low values. activity change, % at 57.5 µM. 360,000 tested, 4.7% active. AID 743279; in the data active = activity change below about -50%; inconclusive = mostly about -30% to -49%
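Secreted IL-1B measured by AlphaLISA bead assay after 16 h compound exposure of THP-1 cells; compounds (final up to 57.5 uM) added 1 h before LPS (250 ng/mL) and ATP (1.25 mM) stimulation; lower signal means less secretion.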
Gal4-VP16 FLuc = Gal4-VP16 reporter inhibition counter-screen | AID 2546 | Drosophila S2 Gal4-VP16 UAS-luciferase, luminescence, 20 h | Potency, µM (titrated, usually from 53.6 µM), inactives show at the highest dose activity, negative = inhibition, most hits filed as inhibitors | 310,000 tested, 3.5% active;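 also: Gal4-VP16 expression switched on by copper sulfate through the metallothionein promoter; potency is read from the fitted curve at half-maximal effect; nearly all actives have a fitted effect of over 50% in size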
* hit, by the source's call; ? = inconclusive; · = not tested or not shown; [ ] = another dose, or the depositor's remark. Unless noted, calls follow the shape of the dose curve; as a rule, active = well fitted curve in the direction sought with a large enough effect; inconclusive = small, poorly fitted or top-dose-only effect, or another doubt; inactive = no such curve, though single readings can be large; an effect the other way counts as inactive or inconclusive. % is scaled to controls: 0 for no effect and ±100 for the full control effect.

SMILES	DT40 TDP1 no CPT	TDP1 cell CPT	ELG1 DNA repair	RORgamma inh	IL-1B inflam inh	Gal4-VP16 FLuc
O=C(Nc1ccon1)c1csc2c1CCCC2	-14%	3%	14%	37%	0	15%
COc1ccccc1N1CCN(C(=O)c2ccc(CN3CCc4ccccc4C3)cc2)CC1	?	16µM*	?	3%	-14	8%
CCOC(=O)N1CCC(NC(=O)c2ccc3c(c2)N(C)C(=O)/C(=C/c2cccc(OC)c2)S3)CC1	18µM*	18µM*	?	?	1	-25%
N#C/C(=C/c1ccc(N2CCOCC2)o1)c1nc2ccccc2[nH]1	?	?	?	-80%	-22	?
CCOC(=O)c1c(NC(=O)c2cc(-c3ccc(Br)cc3)on2)sc(C)c1C	2%	-4%	·	·	·	·
COc1cccc(CN2C(=O)NC(C)(C3CCN(Cc4cccc(O)c4)CC3)C2=O)c1OC (stereo unspecified)	-26%	-21%	·	·	·	·
COc1ccc(-c2csc(NC(=O)C3=NN(c4ccccc4)C(=O)CC3)n2)cc1	16µM*	15µM*	?	-3%	-24	-4%
Cc1nc2ccccc2c2oc(C(=O)N3CCc4ccccc43)cc12	·	·	6%	-8%	·	-10%
C=CCNc1nc(Nc2ccc([N+](=O)[O-])cc2)nc(OC)n1	?	-3%	?	2%	-19	8%
Cn1c(CCN2CCCC2)nc2cc(NS(=O)(=O)c3ccc(Cl)cc3)ccc21	?	?	26%	-15%	-86*	-8%
COc1ccc(N2CSC(=S)N(c3ccc(OC)cc3)C2)cc1	15µM*	16µM*	·	·	-2	·
O=C1[C@H]2[C@H]3[C@H](O)[C@H](O)C/C(=N/OC[C@@H](O)COCc4ccco4)[C@H]3CC[C@@H]2C(=O)N1C1CCCCC1	·	·	·	9%[10 µM]	·	-12%[10 µM]
COc1ccc(C(C(=O)NCc2ccccc2)N(Cc2ccco2)C(=O)c2cnccn2)cc1 (stereo unspecified)	?	?	13%	12%	0	-11%
CCOc1ccc(CCNC(=O)CSc2nc3ncc(Cl)cc3[nH]2)cc1OCC	0%	-26%	-5%	28%	1	3%
O=C(Cc1ccccc1)c1ccc(N2CCOCC2)cc1	-26%	-11%	·	·	0	·
CCOc1ccc(-n2ccnc2SCC(=O)Nc2nc3ccc(C)cc3s2)cc1	-23%	-1%	·	·	·	·
CC(=O)c1sc(N/N=C\c2ccc(Br)cc2)nc1C	?	?	?	?	-3	?
CC(C)(C)CC(=O)Nc1cc2c3c(c1)CCC(=O)N3CCC2	13%	-13%	0%	-11%	-24	-6%
CCOC(=O)c1cnc(SCc2nc(N)nc(Nc3ccccc3)n2)nc1N	16µM*	16µM*	?	18%	6	8%
O=S(=O)(c1ccccc1)N1CCNCC1	2%	25%	·	·	6	·
O=S1(=O)N=C(N/N=C/c2ccc(Br)o2)c2ccccc21	-6%	-4%	-7%	6.3µM*	-15	14µM*
Cc1ccc(C)c(N2CCN(CCN3CCCCC3)CC2)c1	?	-28%	3%	-21%	6	9%
CCOc1ccccc1C(=O)Nc1cc(C(=O)NCC(C)C)ccc1Cl	·	·	3%	?	·	0%
CCOc1cccc(Cc2c[nH]c(=O)[nH]c2=O)c1	-10%	-17%	·	·	?	·
Cn1c(N)c(C(=O)CSc2nnc3n2CCCCC3)c(=O)n(C)c1=O	1%	3%	0%	·	-5	·
SMILES	DT40 TDP1 no CPT	TDP1 cell CPT	ELG1 DNA repair	RORgamma inh	IL-1B inflam inh	Gal4-VP16 FLuc
Cn1c(SCC(=O)NCC2COc3ccccc3O2)nnc1C(F)(F)F (stereo unspecified)	-4%	0%	7%	·	-5	·
Fc1cccc2sc(Nc3nc4c(F)cccc4s3)nc12	13µM*	?	-2%	4.5µM*	17	?
Cn1nnnc1NCc1ccccc1F	1%	7%	0%	0.63µM*	11	3%
CCN(CC)CCOC(=O)c1ccc(N/C=C(/C#N)c2nc(-c3cccc(OC)c3)cs2)cc1	-25%	5%	-12%	4%	·	-14%
CC1(C)Cc2ccccc2C(Nn2cnnc2)=N1	-8%	-1%	0%	11%	-4	10%
CCCCC[C@@H](C)N1C[C@@H](COCc2ccccc2)Oc2cc(N3CCC[C@@H]3COC)ccc2S1(=O)=O	16µM*	?	·	·	56	·
CCOc1ccccc1C(=O)N[C@H](C(=O)OCc1csc(CC(=O)Nc2ccc(C)cc2)n1)C(C)C	15µM*	18µM*	23µM*	·	?	·
CS(=O)(=O)N(CC(=O)NCCSCc1cccc(Cl)c1)c1ccc(F)cc1	-17%	-17%	-28%	13%	-29	2%
COc1cccc(/C=C/c2ccccn2)c1O	7%	1%	?	-38%	-5	-19%
CCOC(=O)c1sc(NC(=O)c2ccc(S(=O)(=O)N3CCCCC3)cc2)nc1-c1ccccc1	?	-12%	21µM*	?	-2	-8%
CN(C)c1ccccc1C(=O)c1ccccc1N(C)C	4.1µM*	4.6µM*	?	?	24	?
CC(=O)c1ccc2c(c1)CC1(C2)Cc2cc3c(cc2C1)C(=O)CC3 (stereo unspecified)	3.3µM*	5.2µM*	·	·	14	·
COc1cc(/C=C2/SC(=O)NC2=O)ccc1Oc1ccc([N+](=O)[O-])cc1[N+](=O)[O-]	?	?	15%	-28%	?	-3%
CCn1cc(CN2CCN(Cc3ccsc3)C(CCO)C2)cn1 (stereo unspecified)	15%	-2%	5%	9%	?	0%
O=C1c2cccc3c(Cl)ccc(c23)C(=O)N1O	5.8µM*	?	-10%	-2%	2	-18%
O=C(Nc1nccs1)c1csc2c1CCCC2	-10%	2%	?	?	-22	10µM*
COCCNC(=O)C1CCN(S(=O)(=O)c2ccc3c(c2)CCCN3C(C)=O)CC1	1%	8%	·	·	·	·
COc1ccc(N2CCN(C(=O)c3sc4nc5n(c(=O)c4c3C)CCC5)CC2)cc1	23µM*	?	·	·	·	·
Clc1cccc(Cl)c1CON/C=N/c1ncnc2sccc12	16µM*	23µM*	?	?	17	?
CCCCSc1nnc2c(n1)OC(c1ccc(C)s1)Nc1ccccc1-2 (stereo unspecified)	12µM*	18µM*	·	·	·	·
